A selection: hits, their analogues and other compounds. The true share with any hit is near 12%.
HP1b binding inh = blocks HP1-beta chromodomain binding to methylated histone tails; P83916; AlphaScreen HP1-beta / biotin-H3K9me3 peptide binding; Potency, µM (highest dose often 114 µM), for the others: top-dose activity change, negative = inhibition, hits mostly inhibitors; 390,000 compounds, 0.56% hits; AID 540317; also: nearly all actives have a fitted effect of over 70% in size
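Compound inhibition of the preformed complex between 50 nM HP1-beta and 50 nM biotinylated H3K9me3 peptide was read by AlphaScreen. Buffer was PBS pH 7.4 with 0.01% Tween-20. Incubations ran 30 min at room temperature, with 10 ug/mL donor/acceptor beads.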
PLK1 PBD block = blocks phosphopeptide binding to human PLK1 polo-box domain. Plk1 PBD binding of FITC phosphopeptide, fluorescence polarization. Potency, µM, for the others: max response, negative = inhibition, hits mostly inhibitors. 360,000 compounds, 2.8% hits. AID 720504; also: series mostly up to about 57 µM; % is scaled to controls: 0 for no effect and ±100 for the full control effect; nearly all actives have a fitted effect of over 65% in size
JMJD2A Tudor inh = inhibitors of human JMJD2A Tudor domain | AID 504339 | 390,000 compounds, 4.4% hits | O75164 | AlphaScreen JMJD2A-Tudor / H3K4me3 peptide binding | Potency, µM (top dose mostly 114 µM), for inactives: at the highest dose activity change, negative = inhibition, usual class: inhibitors; also: % is scaled to controls: 0 for no effect and ±100 for the full control effect; nearly all actives have a fitted effect of over 50% in size
Target sequence (O75164 whole entry, looked up, the tested form may be a part): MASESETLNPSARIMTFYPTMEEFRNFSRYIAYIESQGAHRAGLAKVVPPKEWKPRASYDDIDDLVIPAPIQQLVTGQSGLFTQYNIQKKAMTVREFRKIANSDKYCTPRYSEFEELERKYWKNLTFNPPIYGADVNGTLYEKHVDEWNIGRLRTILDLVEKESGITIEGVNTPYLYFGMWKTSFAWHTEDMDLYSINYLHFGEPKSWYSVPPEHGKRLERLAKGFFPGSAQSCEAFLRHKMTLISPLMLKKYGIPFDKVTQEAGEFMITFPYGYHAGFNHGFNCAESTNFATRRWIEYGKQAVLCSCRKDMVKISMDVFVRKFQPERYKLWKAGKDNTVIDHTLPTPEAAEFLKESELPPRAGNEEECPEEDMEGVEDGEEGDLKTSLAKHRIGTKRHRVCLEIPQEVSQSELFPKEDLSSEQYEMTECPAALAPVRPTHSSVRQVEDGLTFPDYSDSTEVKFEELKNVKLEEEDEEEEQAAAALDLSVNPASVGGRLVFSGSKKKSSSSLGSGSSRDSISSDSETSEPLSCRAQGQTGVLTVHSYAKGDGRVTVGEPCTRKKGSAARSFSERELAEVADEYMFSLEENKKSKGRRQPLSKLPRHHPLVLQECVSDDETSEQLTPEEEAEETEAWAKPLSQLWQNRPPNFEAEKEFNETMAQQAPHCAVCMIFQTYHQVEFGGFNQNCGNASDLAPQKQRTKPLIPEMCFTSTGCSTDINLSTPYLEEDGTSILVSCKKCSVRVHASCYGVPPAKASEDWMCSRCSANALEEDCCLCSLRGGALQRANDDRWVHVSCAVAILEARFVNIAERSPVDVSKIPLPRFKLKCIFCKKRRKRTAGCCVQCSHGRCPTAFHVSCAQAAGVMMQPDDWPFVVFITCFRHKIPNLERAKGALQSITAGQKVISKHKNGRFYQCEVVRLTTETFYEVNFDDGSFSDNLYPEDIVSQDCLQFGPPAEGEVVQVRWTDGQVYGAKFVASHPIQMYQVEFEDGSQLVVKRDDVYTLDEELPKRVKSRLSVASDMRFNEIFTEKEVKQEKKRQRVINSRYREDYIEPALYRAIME
G9a inh = inhibitors of human histone lysine methyltransferase G9a; Q96KQ7; G9a H3K9 monomethylation, AlphaScreen, 2 h; Potency, µM (series often up to 102 µM), inactives show top-dose activity, negative = inhibition, hits mostly inhibitors; 350,000 compounds, 8.8% hits; AID 504332; also: % is scaled to controls: 0 for no effect and ±100 for the full control effect; nearly all actives have a fitted effect of over 75% in size
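G9a (20 nM) was preincubated 15 min with compound, then reacted 2 h at room temperature with 500 nM biotin-H3K9 peptide and 20 µM SAM. Monomethyl-H3K9 detected by AlphaScreen using anti-H3K9me1 antibody.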
BAZ2B inh = inhibitors of human BAZ2B bromodomain; AlphaScreen BAZ2B-H3K14Ac peptide displacement; 360,000 compounds, 4.4% hits; Potency, µM (top dose mostly 114 µM), without a hit: top-dose activity change, negative = inhibition, actives largely listed as inhibitors; Q9UIF8; also: % is scaled to controls: 0 for no effect and ±100 for the full control effect; nearly all actives have a fitted effect of over 60% in size
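AlphaScreen luminescence quantifies BAZ2B engagement of H3K14Ac peptide; the protein and biotinylated peptide are both at 50 nM final, buffer PBS pH 7.4 with 0.01% Tween-20, all steps at room temperature.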
Sfp inh = inhibitors of Bacillus subtilis Sfp phosphopantetheinyl transferase; Biochemical Sfp PPTase activity, qHTS; Potency, µM, without a hit: largest response in the series, negative = inhibition, most hits filed as inhibitors; 310,000 compounds, 3.5% hits;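 also: the enzyme is Sfp with the accession as filed and its product quenches rhodamine fluorescence; 0% = enzyme reaction without inhibitor and -100% = no enzyme wells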
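Sfp 15 nM + cpd, 15 min RT; start w/ rhodamine-CoA 5 uM, BHQ-2-YbbR 12.5 uM (final); 50 mM Hepes pH 7.6, 10 mM MgCl2, 0.01% NP-40, 0.01% BSA; read 525/598 nm at 0 and 30 min.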
Starred values were filed as active, the others as inactive; ? = inconclusive; · = no result shown; ! = a repeat was not active; [ ] = another dose, or the depositor's remark. Calls follow the shape of the dose curve; as a rule, active = well fitted curve in the direction sought with a large enough effect; inconclusive = small, poorly fitted or top-dose-only effect, or another doubt; inactive = no such curve, though single readings can be large; an effect the other way counts as inactive or inconclusive. Potency is read from the fitted curve at half-maximal effect.

SMILES	HP1b binding inh	PLK1 PBD block	JMJD2A Tudor inh	G9a inh	BAZ2B inh	Sfp inh
CCc1ccc(CNCCc2c[nH]c3ccccc23)cc1	?	1%	35µM*	?	2%[0.457 µM]	-22%
COCc1cc(C)c(C#N)c(=S)[nH]1	?	27µM*	7.9µM*	·	?	10µM*
O=C1NC(=S)NC(=O)C1=Cc1c(Cl)cccc1Cl	4%[57 µM]	4.7µM*	-12%	·	·	·
CCCn1c(C)c(C(=O)c2ccc3ccccc3c2)c2ccccc21	·	·	·	-4%[59 µM]	·	·
COc1cc(C2c3cc4c(c(O)c3CC3COC(=O)C32)OCO4)cc(OC)c1O (stereo not given)	19%	·	-16%	·	·	·
Cc1ccc2c(c1)CC1(CN2C)C(=O)NC(=O)N(CCc2ccccc2)C1=O (stereo not given)	47%	-21%	2%	7.9µM*	-4%	-27%
O=P(C(Cl)Cl)(N1CCOCC1)N1CCOCC1	-22%	-10%	-8%	-3%	4%	20%
CN1C(=O)C(=Cc2ccc(N3CCCCCC3)o2)C(=O)N(C)C1=S	-50%	62%	?	45µM*	?	-22%
CCC(=O)Nc1cccc(-c2nnc(SCC(=O)NCc3ccco3)n2C)c1	24%	-7%	-10%	50µM*	-1%	-12%
C[C@@H]1O[C@H](C[N+](C)(C)C)C[C@@H]1O	·	·	·	15%[59 µM]	·	22%
C=CCc1cc(C=C2C(=O)NC(=O)NC2=O)cc(OC)c1OCc1ccc(C(=O)O)cc1	44%	12µM*	-27%	32µM*	-7%	56µM*
c1ccc(CNCCc2c[nH]c3ccccc23)cc1	12%	-1%	-17%	4%	?	-3%
O=C(N/N=C/c1c(O)n(Cc2ccc(F)cc2)c(=S)[nH]c1=O)c1ccncc1	13%	-23%	100µM*	·	79µM*	-16%
CCOc1ccc(NC(=O)CN(c2ccc(Cl)cc2C)S(=O)(=O)c2ccccc2)cc1	20%	·	-12%	-42%[59 µM]	?	·
Cc1cccc(CN2CCN(Cc3ccc(Cl)cc3)CC2)c1	?	3%	1.1µM*	7.1µM*	32µM*	?
CN1CCC(c2c[nH]c3ccc(O)cc23)CC1	38%	-2%	-16%	13µM*!	·	21%
C/C(=N\NC(N)=O)c1c(O)n(C)c(=O)n(C)c1=O	28%	30µM*	40µM*	?	·	56µM*
CC(=O)O[C@H]1CC[C@]2(C=O)C3CC[C@]4(C)[C@@H](C5=CC(=O)OC5)CC[C@]4(O)C3CC[C@]2(O)C1 (stereo not given in full)	21%	·	-8%	·	·	21%
CC(C(=O)c1ccc2ccccc2c1)N1CCCCC1 (stereo not given)	30%	-8%	-19%	-35%	-23%	17%
S=P(c1ccccc1)(c1ccccc1)c1c[n+](Cc2ccccc2)c2ccccn12	·	·	-16%	·	·	·
CSc1ncc(/C=C2/C(=O)NC(=O)N(c3ccc(C)cc3)C2=O)cn1	-5%	9.5µM*	-18%	10µM*	-38%	45µM*
COC(=O)Cn1cc(/C=C2\C(=O)NC(=O)N(c3ccccc3)C2=O)c2ccccc21	31%	?	-25%	-5%	-4%	-24%
COc1ccc2c(c1)NP(=S)(Oc1ccccc1)N2 (stereo not given)	?	15µM*	?	7.1µM*	?	32µM*
C[C@]12CC[C@H]3[C@@H](CCC4=CC(=O)CC[C@@]43C)[C@@H]1CC[C@@H]2C(=O)CO	36%	-10%	-18%	?	-17%	79µM*
O=[N+]([O-])NC1=NCCN1Cc1ccc(Cl)nc1	28%	27µM*	?	·	19%	-5%
SMILES	HP1b binding inh	PLK1 PBD block	JMJD2A Tudor inh	G9a inh	BAZ2B inh	Sfp inh
CCC(C)n1c(O)c(/C=N/NC(=O)c2ccncc2)c(=O)[nH]c1=S (stereo not given)	48%	-9%	?	22%[59 µM]	56µM*	11%
CCOc1ccccc1CNCCc1ccc2c(c1)OCO2	21%	-23%	-11%	13%	3%	14%
O=C1CC23c4ccccc4N4C(=O)CC5OCC=C6CN1C2CC6C5C43 (stereo not given)	33%	5%	-4%	·	·	·
CNC(=O)Oc1ccc2c(c1)[C@@]1(C)CCN(C)C1N2C (stereo not given in full)	·	·	·	3%[2.33 µM]	·	?
CCCCn1c(O)c(C(C)=NCCN2CCOCC2)c(=O)[nH]c1=O	35%	-2%	-9%	22µM*	13%	21%
Fc1cccc(CNCCc2c[nH]c3ccccc23)c1	26%	-1%	-15%	·	?	2%
CCOc1ccc(CNCCc2ccc3c(c2)OCO3)cc1	13%	-10%	-24%	-9%	-22%	10%
COc1cccc(N2C(=O)NC(=O)/C(=C/c3ccc4c5c(cccc35)CC4)C2=O)c1	·	·	·	10µM*	50µM*	56µM*
CCOP(=O)(c1ccccc1)C(O)c1ccc(F)cc1 (stereo not given)	28%	2%	5%	0.63µM*	6%	22%
Cc1cc(/C=C2\C(=O)NC(=O)N(c3ccc(Cl)cc3)C2=O)c(C)n1C	58%	-9%	-6%	·	-6%	-13%
Oc1cccc[c]1[Hg][Cl]	·	·	·	?	·	0.14µM*
C[C@H](CO)N1C[C@H](C)[C@H](CN(C)C(=O)Oc2ccccc2)OCc2cnnn2CCCC1=O	·	-8%	·	·	·	·
CC(=O)NC(Cc1ccc(N(CCCl)CCCl)cc1)C(=O)O (stereo not given)	25%	-3%	-10%	-25%[59 µM]	8%	-1%
CCNC(=O)O/N=C(\C)c1sc(-c2ccccc2)nc1C	-4%	24µM*	-6%[11.4 µM]	12%	-4%	0%
CNC(C)Cc1ccccc1OC (stereo not given)	·	·	·	6%[59 µM]	·	4%
COc1ccccc1C1Nc2ccccc2-n2c(-c3ccccc3)c3c(=O)n(C)c(=O)n(C)c3c21 (stereo not given)	50%	·	-26%	?	-23%	·
CCOC(=O)c1sc(=NC(=O)c2ccc(C)c(C)c2)n(C)c1C	-10%	27µM*	20µM*	11%[59 µM]	-5%	19%
CCC1CN2CCC1CC2C(O)c1ccnc2ccc(OC)cc12 (stereo not given)	·	·	·	6%[2.33 µM]	·	14%
CCC1(CC)C(=O)NC(=O)N(C)C1=O	·	·	·	12%[12.7 µM]	·	14%
COc1cc2c(cc1OC)-c1c(OC)c(OC)cc3c1[C@H](C2)[N+](C)(C)CC3	-6%	-3%	?	14µM*	-30%	0%
CC/C(=N\NC(=O)c1ccccc1O)c1c(O)n(C2CCCCC2)c(=O)[nH]c1=O	8%	?	-33%	?	-2%	11%
